Wnt bcat act: Wnt/beta-catenin pathway activation | activation, % at 9.35 µM | Wnt/beta-catenin reporter cell assay, activator, plate reader | 300,000 tested, 1.2% active | AID 743398; in the data active = activation above about 30%, passing the limit was not always enough; inconclusive = no clear call, values can overlap the other calls
HSF-1 act: increases HSF-1 driven luciferase reporter signal; NIH3T3-HGL HSF-1 luciferase reporter, MG132, 8 h; 100% = twice DMSO control signal; activation, % at 9 µM; 300,000 tested, 1.7% active; AID 504408;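 active = mean replicate activation of at least 50% with a set share of replicates each reaching 50%; inconclusive = only one of those two conditions met; inactive = mean below 50% and too few replicates reaching it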
esBAF inh: SWI/SNF esBAF complex inhibition; 350,000 tested, 2% active; AID 602393; reporter increase, % at 12.5 µM; mouse ES cells, Bmi1-luciferase knock-in reporter, 24 h; 100% = twice the neutral-well signal; in the data active = activation above about 40%; inconclusive = no clear call, values can overlap the other calls;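 note: a rise in the Bmi1 reporter signal indicates esBAF inhibition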
MITF TRPM1 HTS: activators of MITF-driven TRPM1 promoter activity in SK-MEL-5 cells. SK-MEL-5 TRPM1-promoter luciferase, 24 h; % of positive control, neutral wells = 0. activation, % at 12.5 µM. 300,000 tested, 0.75% active;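 active = mean activation of at least 80% with every replicate also reaching 80%; inconclusive = mean reaches 80% but some replicate falls short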
HSF1 inh: HSF1 inhibition. NIH3T3-HGL HSE-luciferase, MG132-induced, luminescence 8 h; hits give low values. 300,000 tested, 0.77% active. AID 2098. activity change, negative = inhibition, % at 7.5 µM (by protocol);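 active = more than half of replicate wells show activity change below -50%, luminescence cut by over half; inconclusive = some wells, but at most half, below -50%; inactive = no replicate well below -50%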;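 note: luciferase reports HSF-1 transcriptional activity via heat shock element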
Each line names hits and unclear results; the compound was inactive in the other large screens. Only some compounds are listed: those with a hit (about 3.8% of all), similar ones and a draw of the others.

CCOc1ccc2c(c1)C(=NNC(=O)c1ccncc1)c1cc(OCC)ccc1-2	Wnt bcat act 49, esBAF inh 54
O=C(Nc1ccc(S(=O)(=O)N2CCOCC2)cc1)c1ccc([N+](=O)[O-])o1	HSF-1 act 123
CCc1ccc(NC(=O)C2CCC(CNC(=O)[C@@H]3Cc4ccccc4CN3)CC2)cc1 (stereo partly drawn)	HSF1 inh -66.3
O=C(NN=Cc1ccccc1Cl)c1ccccc1	Wnt bcat act 63 (no result: HSF-1 act, esBAF inh, MITF TRPM1 HTS, HSF1 inh)
CC1SCC(=O)N(CC(=O)Nc2ccc3c(c2)OCO3)C1=O (stereo not drawn)	none
Cc1ccc(Cn2ccsc2=NC(=O)COC(=O)c2ccc(O)cc2O)cc1	esBAF inh 47
CO[C@H]1CN(C)C(=O)c2cc(NC(=O)Nc3cccc(F)c3)ccc2OC[C@H](C)N(C)C[C@@H]1C	none (no result: Wnt bcat act, HSF-1 act, MITF TRPM1 HTS, HSF1 inh)
Cc1ccc(Cl)cc1-n1c(SCC(=O)NCCC2=CCCCC2)nc2n[nH]c(C)c2c1=N	HSF-1 act 55.7
O=C(OCC(=O)c1ccc[nH]1)c1ccccc1	none (no result: esBAF inh)
Nc1nc(Br)c2c(F)cccc2c1-c1ccc(Cl)cc1	HSF-1 act 149
CCCn1c(C)cc(C(=O)CN2C(=O)NC3(CCCCCC3)C2=O)c1C	esBAF inh 54 (no result: HSF-1 act, MITF TRPM1 HTS, HSF1 inh)
Cc1ccc(S(=O)(=O)N(C)C[C@H]2Oc3ccc(NC(=O)C4CC4)cc3CC(=O)N([C@@H](C)CO)C[C@@H]2C)cc1	none (no result: Wnt bcat act, HSF-1 act, MITF TRPM1 HTS, HSF1 inh)
COC(=O)c1ccc(COc2ccccc2/C=C(\C#N)C(=O)Nc2ccc(C)cc2C)cc1	none (no result: esBAF inh)
c1ccc2c(c1)ncn2CCCCOc1ccc2c(c1)CCC2	none (no result: Wnt bcat act, MITF TRPM1 HTS)
Cc1ccc(/C=C/C(=O)Nc2ccc(S(=O)(=O)Nc3cc(C)nc(C)n3)cc2)cc1	HSF-1 act 64
O=C(Nc1ccccc1N1CCOCC1)c1ccc2ccccc2c1	esBAF inh 55
O=C(CNC(=O)c1ccco1)Nc1ccc(Br)cc1	esBAF inh 42
CCN(C[C@H]1N[C@H](CO)[C@H]1c1ccc(C2=CCCC2)cc1)C(=O)c1ccncc1	none (no result: Wnt bcat act, HSF-1 act, MITF TRPM1 HTS, HSF1 inh)
O=C(C[C@H]1C=C[C@@H](NC(=O)Nc2cc(F)ccc2F)[C@H](CO)O1)Nc1ccc(-c2ccccc2)cc1	none (no result: Wnt bcat act, HSF-1 act, MITF TRPM1 HTS, HSF1 inh)
CCOc1ccc(NC(N)=O)cc1OCC	none (no result: MITF TRPM1 HTS)
CCc1cc2c(=O)c(-c3nc(C)cs3)coc2cc1O	Wnt bcat act 39, esBAF inh 48
O=C(C[C@H]1CC[C@@H](NC(=O)C2CC2)[C@H](CO)O1)NCc1ccccc1Cl	none (no result: Wnt bcat act, HSF-1 act, MITF TRPM1 HTS, HSF1 inh)
COc1ccc(NC(=O)c2coc3ccccc23)cc1OC	esBAF inh 83, MITF TRPM1 HTS 112 (no result: Wnt bcat act)
O=C(Nc1ccc(Br)c(Cl)c1)c1ccco1	esBAF inh 52 (no result: Wnt bcat act)
COc1ccccc1C#Cc1cnc2c(c1)C(=O)N([C@@H](C)CO)C[C@H](C)[C@H](CN(C)C(C)=O)O2	none (no result: Wnt bcat act, HSF-1 act, MITF TRPM1 HTS, HSF1 inh)
CC(C)CCNC(=O)CN(C(=O)CCC(=O)Nc1nccs1)c1ccc2c(c1)OCCO2	HSF1 inh -61.7
Cc1cccc2sc(NC(=O)c3ccc(OCC4CCCO4)cc3)nc12 (stereo not drawn)	esBAF inh 59
O=C(Nc1ccc(-c2cn3ccsc3n2)cc1)C1CCCC1	none (no result: Wnt bcat act)
Cc1noc(C)c1S(=O)(=O)Nc1ccc2c(c1)C(=O)N([C@@H](C)CO)C[C@H](C)[C@H](CN(C)S(C)(=O)=O)OCCCC[C@@H](C)O2	none (no result: Wnt bcat act, HSF-1 act, MITF TRPM1 HTS, HSF1 inh)
COc1cc(NC(=O)c2ccco2)ccc1NC(=O)C(C)C	none (no result: Wnt bcat act, esBAF inh)
Cc1ccc2nc(SCC(=O)NCc3ccco3)c(C#N)cc2c1	Wnt bcat act 59 (no result: MITF TRPM1 HTS)
Cc1ccc(OCc2cc(C(=O)N3CC4C[C@@H]5CC3C[C@H](C4)C5)no2)cc1C	esBAF inh 51.8, MITF TRPM1 HTS 109.9
COc1ccc(C(=O)NCc2nnc(SCC(=O)N3CCc4ccccc43)n2CCc2ccccc2)cc1	HSF-1 act 79.7 (no result: esBAF inh)
CCOC(=O)c1sc(Nc2nc3ccc(OC)cc3s2)cc1C	none (no result: Wnt bcat act, esBAF inh)
C[C@H](CO)N1C[C@H](C)[C@H](CN(C)C(=O)Nc2ccc(F)cc2)OCCCC[C@H](C)Oc2ccc(NC(=O)c3ccncc3)cc2C1=O	none (no result: Wnt bcat act, HSF-1 act, MITF TRPM1 HTS, HSF1 inh)
O=C1COc2ccc(C(=O)/C=C/c3ccccc3)cc2N1	HSF-1 act 53.4 (no result: Wnt bcat act, esBAF inh)
COc1ccc(S(=O)(=O)N(C)C[C@H]2Oc3ccc(NS(C)(=O)=O)cc3CC(=O)N([C@H](C)CO)C[C@@H]2C)cc1	none (no result: Wnt bcat act, HSF-1 act, MITF TRPM1 HTS, HSF1 inh)
Nc1ccccc1-c1nc2ccccc2[nH]1	Wnt bcat act 55.0
COCCn1c(C)cc(C2=NNC(=Nc3ccccc3F)SC2)c1C	HSF1 inh -89 (no result: Wnt bcat act, MITF TRPM1 HTS)
CC1=NN(c2ccccc2)C(=O)/C1=C\C=C\c1ccccc1	HSF-1 act 98 (no result: esBAF inh, MITF TRPM1 HTS)
Cc1ccc([N+](=O)[O-])cc1N/C=C/C(=O)c1ccco1	esBAF inh 55
CN(C)C(=O)[C@@H]1[C@@H](CO)[C@@H]2Cn3c(ccc(C4=CCCCC4)c3=O)[C@H]1N2Cc1ccncc1	none (no result: Wnt bcat act, HSF-1 act, MITF TRPM1 HTS, HSF1 inh)
COc1cc(NC(=O)CSc2nc(C)cs2)cc(OC)c1	HSF1 inh -81
Cc1noc(C)c1NC(=O)N[C@H]1CC[C@H](CCNC(=O)C2CCCC2)O[C@H]1CO	none (no result: Wnt bcat act, HSF-1 act, MITF TRPM1 HTS, HSF1 inh)
CS(=O)(=O)Oc1ccc2c(c1)O/C(=C\C=C\c1ccccc1)C2=O	HSF-1 act 109 (no result: MITF TRPM1 HTS)
COc1ccc(NC(=O)Nc2ccc3c(c2)CC(=O)N([C@@H](C)CO)C[C@@H](C)[C@H](CN(C)S(=O)(=O)c2ccccc2)O3)cc1	none (no result: Wnt bcat act, HSF-1 act, MITF TRPM1 HTS, HSF1 inh)
O=C(COC(=O)c1ccccc1Br)NC1CCCC1	esBAF inh 50
Cc1ccc(NC(=O)CNCc2cccs2)cc1Br	esBAF inh inconclusive
C[C@@H]1CCCCO[C@@H](CN(C)Cc2ccc(C(=O)O)cc2)[C@H](C)CN([C@H](C)CO)C(=O)c2cc(NC(=O)CCC(F)(F)F)ccc2O1	none (no result: Wnt bcat act, HSF-1 act, MITF TRPM1 HTS, HSF1 inh)
CCCNC(=O)N1C[C@@H](O)COC[C@@H]2O[C@H](CC(=O)N[C@@H]3CCN(Cc4ccccc4)C3)CC[C@H]21	none (no result: Wnt bcat act, HSF-1 act, MITF TRPM1 HTS, HSF1 inh)
COCC(=O)N(C)C[C@@H]1Oc2ncc(C3=CCCCC3)cc2C(=O)N([C@@H](C)CO)C[C@H]1C	none (no result: Wnt bcat act, HSF-1 act, MITF TRPM1 HTS, HSF1 inh)
CC(C)n1nnnc1SCC(=O)c1ccc2c(c1)OCCO2	esBAF inh 47
N#Cc1cccc(-c2ccc3c(c2)[C@H]2[C@H](CCN2C(=O)c2ccncc2)[C@H](CO)N3)c1	none (no result: Wnt bcat act, HSF-1 act, MITF TRPM1 HTS, HSF1 inh)
CCc1nnc(NC(=O)CSc2nnc(COc3ccccc3)n2-c2ccc(C)cc2)s1	none (no result: Wnt bcat act)
C[C@@H]1CCCCO[C@H](CN(C)Cc2ccc(C(F)(F)F)cc2)[C@H](C)CN([C@H](C)CO)C(=O)c2cc(NC(=O)CCC(F)(F)F)ccc2O1	none (no result: Wnt bcat act, HSF-1 act, MITF TRPM1 HTS, HSF1 inh)
CC(=O)Nc1ccc(NC(=O)c2ccccc2F)cc1	none (no result: HSF-1 act, MITF TRPM1 HTS, HSF1 inh)
CC(=O)c1cccc(N(CC(=O)Nc2ccc(F)cc2F)S(C)(=O)=O)c1	HSF-1 act 55 (no result: Wnt bcat act)
C[C@@H]1CCCCO[C@H](CN(C)C(=O)Nc2ccccc2)[C@H](C)CN([C@@H](C)CO)C(=O)c2cc(NS(C)(=O)=O)ccc2O1	none (no result: Wnt bcat act, HSF-1 act, MITF TRPM1 HTS, HSF1 inh)
Cc1ccc(NC(=O)C2CCN(C(=O)[C@@H]3Cc4ccccc4CN3)CC2)cc1	esBAF inh 54.4
COc1ccc2nnc(-c3ccc(C(F)(F)F)cc3)n2n1	HSF1 inh -89
CCc1ccc2oc(-c3ccc(OC)cc3)cc(=Nc3cccc(C(=O)O)c3)c2c1	none
O=C(Nc1cccc(F)c1)c1ccco1	esBAF inh 45
O=C(c1ccccc1)c1cccc(NC(=O)c2ccco2)c1	esBAF inh 66 (no result: Wnt bcat act)
Cc1c(C(=O)Nc2ccccc2)sc2ncn(CC(=O)N3CCCCC3)c(=O)c12	none
COc1ccc(C#Cc2c(-c3ccccc3)n(C)c3ccccc23)cc1	none (no result: HSF-1 act, HSF1 inh)

High-throughput results deposited in PubChem BioAssay by Broad Institute.
